The values below come from PubChem BioAssay (Tox21).

Test [1] in a line: qHTS assay to identify small molecule antagonists of the glucocorticoid receptor (GR) signaling pathway - cell viability counter screen (AID 720693). Note: nearly all actives have a fitted effect of over 55% in size. Note: potency is the fitted concentration of half-maximal effect. Background: qHTS replaces the single test concentration by a dilution series.
Test [2] in a line: qHTS assay for identifying genotoxic compounds that show differential cytotoxicity against isogenic chicken DT40 cell lines with known DNA damage response pathways - wild type cell line (AID 743012). Note: nearly all actives have a fitted effect of over 60% in size. Note: potency is the fitted concentration of half-maximal effect. The essentials:
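Parental DNA repair-proficient DT40 cells, 300 per well, were pre-incubated ~0.5 h at 37 C/5% CO2, pin-dosed with compounds in DMSO, then incubated 40 h. Viability was read as CellTiter-Glo luminescence after 30 min at room temperature.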

The nature of test [3]: qHTS assay for identifying genotoxic compounds that show differential cytotoxicity against isogenic chicken DT40 cell lines with known DNA damage response pathways - Rev3 mutant cell line (AID 743014). Note: nearly all actives have a fitted effect of over 55% in size. Note: potency is the fitted concentration of half-maximal effect.
Test [4] in a line: qHTS assay for identifying genotoxic compounds that show differential cytotoxicity against isogenic chicken DT40 cell lines with known DNA damage response pathways - Rad54/Ku70 mutant cell line (AID 743015). Note: nearly all actives have a fitted effect of over 60% in size. Note: potency is the fitted concentration of half-maximal effect.
Test [5] is described as follows: qHTS assay to identify small molecule antagonists of the androgen receptor (AR) signaling pathway - cell viability counter screen (AID 743033; note: nearly all actives have a fitted effect of over 45% in size; note: potency is the fitted concentration of half-maximal effect).
For test [6], the target named is Androgen receptor (Homo sapiens) (UniProt P10275). The experiment in a line: qHTS assay to identify small molecule agonists of the androgen receptor (AR) signaling pathway using the MDA cell line (AID 743040; note: nearly all actives have a fitted effect of over 20% in size). The essentials:
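MDA-kb2 breast carcinoma cells stably carrying an MMTV-driven luciferase reporter (AR- and GR-responsive) were seeded and held 5 h at 37C, 0% CO2, then exposed to compounds in DMSO for 16 h. Luminescence was read 30 min after ONE-Glo addition.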

For test [7] the target is unchanged. The experiment in a line: qHTS assay to identify small molecule antagonists of the androgen receptor (AR) signaling pathway using the MDA cell line (AID 743042; note: nearly all actives have a fitted effect of over 55% in size; note: potency is the fitted concentration of half-maximal effect). The essentials:
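MDA-kb2 cells (human breast carcinoma, stably carrying an MMTV-luciferase reporter responsive to AR and GR) were plated at 3,000 cells/well and preincubated 5 hr at 37C, then given compound plus R1881 agonist for 16 h. ONE-Glo luminescence was read.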

Test [8] is described as follows: qHTS assay to identify small molecule antagonists of the thyroid receptor (TR) signaling pathway - cell viability counter screen (AID 743064). Note: nearly all actives have a fitted effect of over 50% in size. Note: potency is the fitted concentration of half-maximal effect. The essentials:
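In rat pituitary GH3.TRE-Luc reporter cells co-exposed to compound and 1 nM T3 for 23.5 h, cytotoxicity was assessed with CellTiter-Fluor in the same wells, read by fluorescence.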

Test [9] in a line: qHTS assay to identify small molecule antagonists of the thyroid receptor (TR) signaling pathway (AID 743065). Note: potency is the fitted concentration of half-maximal effect; nearly all actives have a fitted effect of over 55% in size. The essentials: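 GH3.TRE-Luc rat pituitary cells carrying two TR response elements driving luciferase were plated for 4 h, given compound plus 1 nM T3 (final), and incubated 23.5 h at 37 C. ONE-Glo luminescence measured reporter inhibition; CellTiter-Fluor fluorescence tracked cytotoxicity.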

The test system of test [10] is thyroid hormone receptor (rat, GH3 cells). The experiment in a line: qHTS assay to identify small molecule agonists of the thyroid receptor (TR) signaling pathway (AID 743066; calls by dose curve).
Test [11] is described as follows: qHTS assay to identify small molecule antagonists of the estrogen receptor alpha (ER-alpha) signaling pathway - cell viability counter screen (AID 743074; calls by dose curve; note: nearly all actives have a fitted effect of over 45% in size; note: potency is the fitted concentration of half-maximal effect).
A short description of test [12]: qHTS assay to identify small molecule antagonists of the estrogen receptor alpha (ER-alpha) signaling pathway using the BG1 cell line - cell viability counter screen (AID 743081).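 Note: compound given together with 17beta-estradiol as the ER stimulus; nearly all actives have a fitted effect of over 45% in size.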 Note: potency is the fitted concentration of half-maximal effect.
Test [13] deals with Aromatase (Homo sapiens) (UniProt P11511). Put plainly: qHTS assay to identify aromatase inhibitors (AID 743083). Note: nearly all actives have a fitted effect of over 55% in size. Note: potency is the fitted concentration of half-maximal effect.
Test [14] can be described thus: qHTS assay to identify aromatase inhibitors - cell viability counter screen (AID 743084). Note: potency is the fitted concentration of half-maximal effect.
Test [15] can be described thus: qHTS assay to identify small molecule antagonists of the androgen receptor (AR) signaling pathway using the MDA cell line - cell viability counter screen (AID 743041; note: nearly all actives have a fitted effect of over 45% in size; note: potency is the fitted concentration of half-maximal effect). The essentials:
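MDA-kb2 AR-luc human breast carcinoma cells (MMTV-luciferase, AR/GR responsive) were treated with compounds plus R1881 agonist for 16 h at 37 °C. Viability was read as CellTiter-Fluor fluorescence in the same wells as the reporter assay.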

The target in test [16] is Estrogen receptor (Homo sapiens) (UniProt P03372). The experiment in a line: qHTS assay to identify small molecule agonists of the estrogen receptor alpha (ER-alpha) signaling pathway (AID 743075; calls by dose curve; note: potency is the fitted concentration of half-maximal effect).
The nature of test [17]: qHTS assay to identify small molecule antagonists of the estrogen receptor alpha (ER-alpha) signaling pathway using the BG1 cell line (AID 743080; calls by dose curve;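 note: BG1 cells stimulated with 17beta-estradiol alongside compound; nearly all actives have a fitted effect of over 25% in size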; note: potency is the fitted concentration of half-maximal effect). The essentials:
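After 5 days in phenol-red-free 10% charcoal-stripped FBS medium, BG1-Luc-4E2 cells were seeded, left 24 h at 37 C, co-treated with compounds and 17beta-estradiol for 21.5 h, then assayed for viability and luciferase.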

The target of test [18] is Estrogen receptor (Homo sapiens) (UniProt P03372). Put plainly: qHTS assay to identify small molecule agonists of the estrogen receptor alpha (ER-alpha) signaling pathway using the BG1 cell line (AID 743079). Note: nearly all actives have a fitted effect of over 20% in size.
For test [19], the target named is Androgen receptor (Homo sapiens) (UniProt P10275). The experiment in a line: qHTS assay to identify small molecule agonists of the androgen receptor (AR) signaling pathway (AID 743036; active = well fitted activation curve with a large enough effect in the signal ratio in the repeat runs, with a control signal flat, not every such curve was filed as active; inconclusive = weak or mixed curves, or effect the other way; inactive = no such curve, though single readings can be large or run the other way; the % refers to the signal ratio). The essentials: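 Cell-based FRET reporter assay: HEK293 line with a UAS-beta-lactamase construct, compounds added in DMSO, 16 h exposure at 37C, then 2 h substrate step at room temperature and fluorescence intensity read.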

In test [20] the target is Estrogen receptor (Homo sapiens) (UniProt P03372). The experiment in a line: qHTS assay to identify small molecule antagonists of the estrogen receptor alpha (ER-alpha) signaling pathway (AID 743069; active = well fitted curve in the direction sought with a large enough effect in the signal ratio in the repeat runs, not every such curve was filed as active; inconclusive = weak or mixed curves, or effect the other way; inactive = no such curve, though single readings can be large or run the other way; the % refers to the signal ratio; note: potency is the fitted concentration of half-maximal effect). The essentials: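 HEK293 cells stably carrying an ER-alpha-UAS-bla beta-lactamase reporter were pre-cultured overnight in 2% charcoal-stripped FBS medium. Test compounds in DMSO were added together with 17beta-estradiol for 18 hr at 37C. Read-out was fluorescence after 2 hr with LiveBLAzer B/G FRET substrate at room temperature.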

Where “and” joins values, the source holds several entries; their conditions need not be identical. Identical values can stand only once. Calls of active or inactive are those of the source. Unless noted, calls come from the whole dose curve; as a rule, active = well fitted curve in the direction sought with a large enough effect in the repeat runs; inconclusive = weak or mixed curves; inactive = no such curve, though single readings can be large; an effect the other way counts as inactive or inconclusive.

Chain of Estrogen receptor (Homo sapiens) (P03372 whole entry, looked up): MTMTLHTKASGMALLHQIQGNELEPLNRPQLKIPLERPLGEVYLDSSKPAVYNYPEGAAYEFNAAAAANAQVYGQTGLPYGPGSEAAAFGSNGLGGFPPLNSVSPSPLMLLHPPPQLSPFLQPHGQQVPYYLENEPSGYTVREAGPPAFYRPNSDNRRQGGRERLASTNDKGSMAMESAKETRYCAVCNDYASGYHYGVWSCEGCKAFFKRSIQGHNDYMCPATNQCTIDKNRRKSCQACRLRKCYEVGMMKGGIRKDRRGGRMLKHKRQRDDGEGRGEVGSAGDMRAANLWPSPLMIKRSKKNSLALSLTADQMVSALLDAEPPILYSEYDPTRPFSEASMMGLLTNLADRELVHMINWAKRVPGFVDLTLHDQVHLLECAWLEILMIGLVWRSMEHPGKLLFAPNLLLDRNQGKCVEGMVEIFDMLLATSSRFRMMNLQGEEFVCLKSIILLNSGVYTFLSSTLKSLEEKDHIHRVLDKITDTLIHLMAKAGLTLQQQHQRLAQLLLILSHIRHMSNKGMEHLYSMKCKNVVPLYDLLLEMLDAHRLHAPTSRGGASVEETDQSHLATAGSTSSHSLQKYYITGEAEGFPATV
Chain of Aromatase (Homo sapiens) (P11511 whole entry, looked up): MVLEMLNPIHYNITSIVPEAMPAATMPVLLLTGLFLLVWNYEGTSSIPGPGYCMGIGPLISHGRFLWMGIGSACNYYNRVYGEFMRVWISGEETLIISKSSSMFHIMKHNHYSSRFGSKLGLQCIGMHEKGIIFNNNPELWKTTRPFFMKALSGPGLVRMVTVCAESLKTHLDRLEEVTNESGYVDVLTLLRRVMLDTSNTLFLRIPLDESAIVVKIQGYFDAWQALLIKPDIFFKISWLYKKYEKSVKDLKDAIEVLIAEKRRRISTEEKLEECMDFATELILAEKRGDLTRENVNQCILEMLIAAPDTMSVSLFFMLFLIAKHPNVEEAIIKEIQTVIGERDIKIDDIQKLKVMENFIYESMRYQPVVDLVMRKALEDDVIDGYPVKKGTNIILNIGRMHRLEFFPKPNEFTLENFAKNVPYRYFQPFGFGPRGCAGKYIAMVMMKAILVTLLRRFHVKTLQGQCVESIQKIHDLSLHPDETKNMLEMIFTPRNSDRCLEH
Chain of Androgen receptor (Homo sapiens) (P10275 whole entry, looked up): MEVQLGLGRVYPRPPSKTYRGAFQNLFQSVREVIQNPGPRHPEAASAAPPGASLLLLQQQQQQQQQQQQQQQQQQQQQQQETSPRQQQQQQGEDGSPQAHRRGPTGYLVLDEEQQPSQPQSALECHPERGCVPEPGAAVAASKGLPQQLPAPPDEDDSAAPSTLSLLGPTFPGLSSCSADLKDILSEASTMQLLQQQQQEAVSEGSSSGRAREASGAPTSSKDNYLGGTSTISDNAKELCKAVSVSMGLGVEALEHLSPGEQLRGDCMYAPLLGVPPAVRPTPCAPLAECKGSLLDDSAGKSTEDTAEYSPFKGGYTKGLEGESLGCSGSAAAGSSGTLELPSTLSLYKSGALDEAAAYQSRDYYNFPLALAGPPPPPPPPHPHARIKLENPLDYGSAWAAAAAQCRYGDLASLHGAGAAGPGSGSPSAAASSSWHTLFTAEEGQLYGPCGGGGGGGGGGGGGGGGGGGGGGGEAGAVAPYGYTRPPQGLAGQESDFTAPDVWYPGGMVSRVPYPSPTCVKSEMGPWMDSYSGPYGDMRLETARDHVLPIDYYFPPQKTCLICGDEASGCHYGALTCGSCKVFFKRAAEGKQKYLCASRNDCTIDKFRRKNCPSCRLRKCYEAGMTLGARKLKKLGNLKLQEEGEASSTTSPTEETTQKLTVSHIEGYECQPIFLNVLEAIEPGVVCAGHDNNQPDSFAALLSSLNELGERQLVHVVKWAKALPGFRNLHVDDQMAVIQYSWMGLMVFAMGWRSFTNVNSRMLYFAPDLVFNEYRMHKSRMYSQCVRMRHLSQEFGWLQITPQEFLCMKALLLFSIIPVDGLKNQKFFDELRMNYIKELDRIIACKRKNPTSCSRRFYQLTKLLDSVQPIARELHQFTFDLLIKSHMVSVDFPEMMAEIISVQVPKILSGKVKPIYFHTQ

`Cc1cc(N=Nc2ccccc2C)ccc1N`: the Potency is 49 µM (active) in [1]; 27.3 µM (active) in [2]; 54.5 µM (active) and 48.6 µM (active) in [3]; 27.3 µM (active) and 19.3 µM (active) in [4]; 24.3 µM (active) in test [8]; 7.7 µM (active) and 27.3 µM (active) in test [9]. Also, the Potency was 24.3 µM (active) and 27.3 µM (active) in test [12]; 24.3 µM (active) in test [14]. Besides, the Potency result in test [5], in [6], in test [7], in [11] and in [13] was “inactive” throughout. Moreover, in [10], the call was inactive.

On to `C=CC(=O)OCC(COC(=O)C=C)(COC(=O)C=C)COC(=O)C=C`, for which the Potency in test [1] was 8.71 µM (active); in test [2], 0.77 µM (active); in test [3], 0.969 µM (active); in test [5], 6.92 µM (active); in test [15], 7.7 µM (active); in test [7], 1.93 µM (active). Further, the Potency was 2.73 µM (active) in [8]; 43.6 µM (active) in test [11]; 27.5 µM [inconclusive] (active) in test [16]; 24.3 µM (active) in [12]; 3.06 µM (active) in test [13]; 2.73 µM (active) in test [14]. Further, the Potency result in [6] is “inactive”. Further, the outcome in [10] was inactive.

Consider `c1ccc2c(c1)OCC(C1=NCCN1)O2` (stereo not given), for which the Potency entry in test [1], in test [5], in test [11], in test [16], in test [17] and in [12] was “inactive” each time. Moreover, the Potency was 5.31 µM (active) in test [2]; 7.5 µM (active) in [3]; 8.41 µM (active) in test [4]; 7.5 µM (active) in test [8]; 7.5 µM (active) in [9]; 26.6 µM (active) in [13].

Take `O=[N+]([O-])c1ccc2ccc3cccc4ccc1c2c34`: the Potency result in test [1], in [2], in [3], in [5], in test [6] and in test [15] was “inactive” in each case. The Potency entry in test [7], in test [8], in test [11], in test [18], in test [13] and in test [14] was “inactive” in each case. Moreover, the call in test [10] was inactive. Besides, in test [16], the Potency is 2.75 µM [fluorescent] (active).

With `Oc1c(Br)c(Br)c(Br)c(Br)c1Br`, the Potency entry in [1], in test [2], in [3], in test [4], in test [19] and in test [6] was “inactive” in each case. In addition, the Potency result in test [15], in test [7], in test [16] and in test [12] was “inactive” in each case.

Consider `CCC(C)c1cc([N+](=O)[O-])cc([N+](=O)[O-])c1OC(=O)C=C(C)C` (stereo not given), for which the Potency result in test [1], in test [6], in test [11] and in [12] was “inactive” throughout. Moreover, the Potency in [2] was 21.7 µM (active); in test [3], 27.3 µM (active); in test [9], 21.7 µM (active); in test [13], 48.6 µM (active); in test [14], 24.3 µM (active). Moreover, the call in [10] was inactive.

On to `CC1(c2ccc(Oc3ccccc3)cc2)OC(=O)N(Nc2ccccc2)C1=O` (stereo not given), for which the Potency in test [1] is 22 µM (active); in test [2] it was 1.09 µM (active); in test [3] it was 0.869 µM (active); in test [5] it was 24.7 µM (active); in test [15] it was 27.5 µM (active); in test [9], 1.94 µM (active). The Potency was 17.5 µM [inconclusive] (active) in test [20], 21.8 µM (active) in test [17] and 61.5 µM (active) in [13]. Besides, the Potency entry in [11] was “inactive”.

As for `COc1cccc(C(=O)CCN[C@@H](C)[C@H](O)c2ccccc2)c1`, the Potency entry in [1], in [5], in test [19], in test [6], in test [11] and in test [13] was “inactive” each time. The Potency entry in test [14] was “inactive”. For the same molecule, the Potency was 6.68 µM (active) in test [2], 16.8 µM (active) in [3], 13.3 µM (active) in test [8] and 10.6 µM (active) in [9].

Regarding `O=c1[nH]c2ccccc2n1CCCN1CCC(n2c(=O)[nH]c3cc(Cl)ccc32)CC1`, the Potency result in [1], in [5], in test [15], in [12], in test [13] and in [14] was “inactive” throughout. Further, the Potency in [2] is 26.6 µM (active); in test [4] it was 23.7 µM (active); in [9] it was 26.6 µM (active).

For `CC(=O)OC1(c2ccccc2)CCN(CCc2ccccc2)CC1`, the Potency result in test [1], in test [5], in test [11], in test [12], in test [13] and in [14] was “inactive” each time. In addition, the Potency in test [2] is 4.43 µM (active); in [3], 4.43 µM (active); in test [8], 31.4 µM (active). Moreover, the call in test [10] was inactive.

Consider `CCCN(CC)CC1COC2(CCC(C(C)(C)C)CC2)O1` (stereo not given), for which the Potency result in test [1], in test [5], in [15], in test [20], in test [11] and in test [16] was “inactive” throughout. In addition, the Potency entry in test [18], in test [17], in test [12], in [13] and in test [14] was “inactive” throughout. The results for the Potency in test [2], in test [3] and in test [4] were 5.45 µM (active), 0.686 µM (active) and 1.22 µM (active), respectively. For the same molecule, the molecule was called inactive in test [10].

Turning to `CC(C)(O)c1cnn2c(-c3ccc(F)c(-c4c(F)cccc4C#N)c3)cnc2n1`, the Potency entry in test [1], in test [5], in [6], in [7], in test [11] and in test [12] was “inactive” in each case. Besides, the Potency entry in [14] was “inactive”. The Potency was 48.6 µM (active) in [2], 30.6 µM (active) in [3] and 54.5 µM (active) in test [13]. Moreover, the result in test [10] was inactive.

For `N#CNC#N`, the Potency entry in [1], in test [2], in [3], in test [5], in test [15] and in [12] was “inactive” each time. In addition, the Potency entry in test [13] and in test [14] was “inactive” throughout. In test [4], the Potency is 61.8 µM (active). Further, the outcome in test [10] was inactive.

As to `CC(C)CC(C)Nc1ccc(Nc2ccccc2)cc1` (stereo not given), the Potency is 48.2 µM (active) in test [1]; 26.8 µM (active) in test [2]; 16.9 µM (active) in test [3]; 15.1 µM (active) in test [4]; 21.5 µM (active) in [5]; 42.5 µM (active) in test [8]. For the same molecule, the Potency in test [11] is 48.2 µM (active); in [12], 53.5 µM (active); in [13], 53.5 µM (active); in test [14] it was 47.7 µM (active). For the same molecule, the molecule was called inactive in [10]. Besides, the Potency entry in [16] is “inactive”.

Consider `Clc1ccc(CO/N=C(\Cn2ccnc2)c2ccc(Cl)cc2Cl)c(Cl)c1`, for which the Potency entry in [1], in [5], in [15], in test [12] and in test [14] was “inactive” throughout. The Potency in test [2] is 13.3 µM (active); in test [3], 26.6 µM (active); in test [17], 11.9 µM (active); in test [13] it was 2.66 µM (active).

Consider `BrC(Br)C(Br)(Br)Br`, for which the Potency entry in test [1], in [2], in [3], in [4], in [15] and in [11] was “inactive” throughout. Besides, the Potency entry in test [16], in [18] and in test [12] was “inactive” in each case. For the same molecule, the Potency is 24.5 µM (active) in test [8], 19.4 µM (active) in test [9], 61.5 µM (active) in [13] and 54.8 µM (active) in test [14]. For the same molecule, the molecule was called inactive in [10].
